Results published in PubChem BioAssay AID1851 (National Center for Advancing Translational Sciences (NCATS), 2009).
Out of some 16,000 compounds screened, about 4,000 (25%) were called active. About 26% were inconclusive and are not listed. These entries were drawn from the full list. A number with no mark means an inactive call. The call rests on the fitted dose curve; in most records, active means well fitted curve in the direction sought with a large enough effect; inconclusive means small, poorly fitted or top-dose-only effect, or effect the other way; inactive means no such curve, though single readings can be large or run the other way.

The compounds below were run against Cytochrome P450 2C9 (Homo sapiens) (UniProt P11712) (assay: Cytochrome panel assay with activity outcomes). Settings: recombinant CYP, pro-luciferin dealkylation, luminescence, p450-cyp2c9; series mostly up to 57.1 µM; activity, negative = inhibition: at the top concentration.
Cytochrome P450 2C9 (Homo sapiens), sequence (P11712 whole entry, looked up): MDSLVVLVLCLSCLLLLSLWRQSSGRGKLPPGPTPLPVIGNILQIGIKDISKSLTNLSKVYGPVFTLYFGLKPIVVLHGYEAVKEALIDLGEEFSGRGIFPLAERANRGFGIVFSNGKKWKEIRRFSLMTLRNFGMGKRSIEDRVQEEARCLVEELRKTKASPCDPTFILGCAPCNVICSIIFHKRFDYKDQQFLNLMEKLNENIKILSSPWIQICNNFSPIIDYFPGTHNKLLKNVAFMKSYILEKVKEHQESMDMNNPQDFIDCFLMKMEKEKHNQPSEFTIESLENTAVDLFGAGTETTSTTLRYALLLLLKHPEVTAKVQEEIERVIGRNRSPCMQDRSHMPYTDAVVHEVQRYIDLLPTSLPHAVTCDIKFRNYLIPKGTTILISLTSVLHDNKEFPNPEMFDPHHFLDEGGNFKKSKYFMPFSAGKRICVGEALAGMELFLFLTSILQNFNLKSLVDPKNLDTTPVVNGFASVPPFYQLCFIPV
On the % scale 0 is the no-effect control and ±100 the full control effect.

| SMILES | activity, negative = inhibition | AC50 |
| --- | --- | --- |
| Cc1cnc(CNc2ncncc2-c2ccoc2)cn1 | 6.74% [at 2.29 µM] |  |
| CCOC(=O)c1sc(NC(C)=O)nc1-c1ccccc1 |  | 31.6 µM (active) |
| CCOC(=O)C(=CNCC(=O)O)C(=O)OCC | -3.32% |  |
| Cc1ccc(-n2nnnc2C(=Cc2ccc(N(C)C)cc2)c2nnnn2-c2ccc(C)cc2)cc1 |  | 3.55 µM (active) |
| Cn1cc(-c2nc3cnc(N4CCOCC4)nc3n(CCC#N)c2=O)c2ccccc21 | 9.88% |  |
| O=c1ccc(NS(=O)(=O)c2ccccc2)cn1Cc1ccc(Cl)c(Cl)c1 |  | 2.51 µM (active) |
| COc1ccccc1NC(=O)C1=C(C)Nc2nnnn2C1c1cccc(Br)c1 (configuration not stated) |  | 14.1 µM (active) |
| CCOC(=O)C(C)CC(C)C(=O)N1CCOCCN(C(=O)C(C)CC(C)C(=O)OCC)CCOCC1 (configuration not stated) | -27.1% |  |
| Clc1ccccc1-c1nc(-c2ccccc2)n[nH]1 |  | 28.2 µM (active) |
| CCCCN(C)CCCNC(=O)c1ccc(N2CCCC2=O)cc1 | -14.3% |  |
| CC(=O)N1CCC2(CCCN(c3ccccc3)C2)CC1 | -26% |  |
| NC1(C(=O)O)C[C@H](C(=O)O)[C@H](C(=O)O)C1 (some centres not stated) |  | 6.31 µM (active) |
| Cc1c(Cl)cccc1NC(=O)CN1CCC(C(O)(c2ccccc2)c2ccccc2)CC1 |  | 2 µM (active) |
| NC[C@](O)(CS(=O)(=O)O)c1ccc(Cl)cc1 | 11.2% |  |
| Cc1cnc(CNc2ncnc3ccc(-c4ccc(N(C)C)cc4)cc23)cn1 | -3.84% [at 2.29 µM] |  |
| COCCn1c(=O)[nH]c2cc(C(=O)N3CCN(c4ccccc4OC)CC3)ccc2c1=O |  | 7.94 µM (active) |
| CCn1c(CSCc2ccc(C)cc2)nnc1SCC(=O)NCc1ccccc1 |  | 15.8 µM (active) |
| O=C(c1cccc(F)c1)N1CCC2(CCCN(Cc3nccs3)C2)CC1 | -3.9% |  |
| Cc1nc2c([nH]1)c(=O)n(C)c(=O)n2Cc1ccco1 | 13.3% |  |
| CC(C)(C)[C@@]1(O)CCN2C[C@@H]3c4ccccc4CCc4cccc(c43)[C@@H]2C1 |  | 1.58 µM (active) |
| O=C(Nc1ccccc1[N+](=O)[O-])C1C(c2ccccc2)=C1c1ccccc1 |  | 6.31 µM (active) |
| O=C(O)[C@@H]1C[C@@H](C(=O)O)N1 | -20.1% |  |
| Cc1noc(C)c1-c1ccc2ncnc(Nc3ccc(F)cc3)c2c1 | -13.2% [at 2.29 µM] |  |
| Cc1cc2nc([C@H](C)C(=O)c3ccc(Cl)cc3)c(=O)[nH]c2cc1C | -26.4% [at 11.4 µM] |  |

| SMILES | activity, negative = inhibition | AC50 |
| --- | --- | --- |
| COc1ccc(CN2C(=O)CN(C3CCCCCC3)C(=O)C2c2ccc(OC)c(OC)c2)cc1 (configuration not stated) |  | 11.2 µM (active) |
| CNCC[C@@H](Oc1ccccc1C)c1ccccc1 | 1.68% |  |
| c1ccc2sc(SCSc3nc4ccccc4s3)nc2c1 | -1.3% [at 11.4 µM] |  |
| COC(=O)c1scc(C)c1NC(=O)Cc1ccccc1 | -15.4% |  |
| Cc1[nH]n(-c2ccc(S(=O)(=O)O)cc2)c(=O)c1N=Nc1ccccc1 | 21.2% [at 11.4 µM] |  |
| CCCCCc1nc2c(=O)[nH]c3ccccc3c2o1 | -15.2% |  |
| COc1ccc(-n2ccnc2SCC(=O)Nc2ccccc2)cc1 |  | 5.01 µM (active) |
| Cc1ccc(NC2c3ncccc3C(=O)N2Cc2ccc(F)cc2)cc1 (configuration not stated) |  | 15.8 µM (active) |
| O=C(O)c1ccccc1C(=O)Nc1cc2c(cc1Br)-c1ccccc1C2=O | -5.92% [at 11.4 µM] |  |
| Cn1ncc2c(NCCc3ccccc3)nc(Cl)nc21 | -22.7% [at 11.4 µM] |  |
| O=C(Nc1ccccc1)N1CCC2(CCNCC2)CC1 | 0.996% |  |
| Cc1nc2cnc(Oc3ccccc3)nc2n(Cc2cccs2)c1=O |  | 25.1 µM (active) |
| O=C(CCNC(=O)Cn1cnc2ccccc2c1=O)NCC1COc2ccccc2O1 (configuration not stated) |  | 10 µM (active) |
| COc1cccc(C2=NOC(C(=O)NCCN3CCOCC3)C2)c1 (configuration not stated) | -23.4% |  |
| O=C(c1cnccn1)N1CCC2(CC1)CCN(c1ccccc1)CC2 | 3.2% |  |
| COc1ccc(C(=O)OC(C)CN2CCN(C)CC2)cc1OC (configuration not stated) | -0.413% |  |
| C/C(=C\C1CCCCC1)C(NC(=O)c1ccc(C(F)(F)F)cc1)c1ccc(-c2ccccc2)cc1 (configuration not stated) | 17.2% |  |
| COc1ccc(CNC(=O)Cc2csc(Nc3nc(=S)[nH]c4ccccc34)n2)cc1 |  | 0.224 µM (active) |
| Cc1c(C(=O)O)nc(/C=C\C(=O)O)[nH]c1=O | -11.9% [at 11.4 µM] |  |
| N#C/C(=C\c1ccc(N2CCCC2)c([N+](=O)[O-])c1)c1nc2ccccc2[nH]1 |  | 2.51 µM (active) |
| COc1ccc(CCNC(=O)c2ccc3c(=O)n(Cc4ccco4)c(=S)[nH]c3c2)cc1OC |  | 4.47 µM (active) |
| O=C(O)C[C@H](NC(=O)CP(=O)(O)O)C(=O)O.[NH-][C@@H]1CCCC[C@@H]1[NH-].[Pt] | -7.92% [at 11.4 µM] |  |
| COc1ccc(C)cc1NC(=O)CSc1nnc(-c2ccc(OC)c(OC)c2)n1N | -24.7% |  |
